a7 integrin act – activates integrin-mediated alleviation for muscular dystrophy; 0.064% of 350,000 active; alpha7betagal myoblasts, beta-gal FDG fluorescence, 48 h; Potency, µM (doses to about 38.3 µM), for the others: at the top dose activation, hits mostly activators;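 note: 100% = response of the positive control SU9516; nearly all actives have a fitted effect of over 60% in size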
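Alpha7betagal+/- myoblasts (passage 13) were plated 16-24 hr, then exposed to compounds (1:260 dilution of DMSO stock) for 48 hours at 37C. After MPER lysis, β-galactosidase reporter activity was read as FDG fluorescence (ex 480/em 540) after 30 minutes.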
Mito fusion yeast – mitochondrial division inhibition or fusion activation | S. cerevisiae fusion-defective mutant growth rescue, CellTiterGlo 48 h | Potency, µM (doses to about 46.1 µM), for inactives: at the highest dose growth rescue (activation), usual class: activators | 0.23% of 320,000 active | AID 485298; note: % of control where 0% means no effect; nearly all actives have a fitted effect of over 45% in size
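Luminescent cell viability in 1536-well qHTS format served as the measure of rescued growth in ts fusion-mutant S. cerevisiae cultured on non-fermentable YPEG for 48 hours at 37C.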
BCR signal inh – blocks chronic active B-cell receptor signaling; ABC-DLBCL IkBa-CBG/CBR reporter, luminescence ratio, 4 h; Potency, µM (doses to about 46.1 µM), for the others: at the highest dose activity change, negative = inhibition, most hits filed as inhibitors; 0.05% of 340,000 active; active = well fitted inhibition curve with a large enough effect in the signal ratio, with a control signal flat, not every such curve was filed as active; inconclusive = small, poorly fitted or top-dose-only effect, or effect the other way, or a change in a side signal; the % refers to the signal ratio;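 note: plate controls were basal doxycycline-induced cells for no effect and cells given 10 µM MG132 for full effect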
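Concentration-response series (up to 46 uM) were applied to TMD8 dual-reporter cells for 4 h at 37C with doxycycline. Green/red ratio, after filter-overlap correction, defined %Activity; red signal alone was normalised to basal cells and zero luminescence.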
Gal4-VP16 FLuc – counter-screen for ROR gamma inhibitors: Gal4-VP16 reporter | 3.5% of 310,000 active | Potency, µM (doses to about 53.6 µM), inactives show at the highest dose activity, negative = inhibition, usual class: inhibitors | Drosophila S2 Gal4-VP16 UAS-luciferase, luminescence, 20 h;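 note: Gal4-VP16 expression switched on by copper sulfate through the metallothionein promoter; % is set by controls: 0 for no effect and ±100 for the full control effect; nearly all actives have a fitted effect of over 50% in size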
uPA generation – blocks generation of uPA at the cell surface; cell surface uPA generation assay, qHTS; Potency, µM (titrated, usually from 38.3 µM), inactives show top-dose activity change, negative = inhibition, most hits filed as inhibitors; 0.31% of 330,000 active; active = well fitted inhibition curve with a large enough effect; inconclusive = small, poorly fitted or top-dose-only effect; inactive = no such curve, though single readings can be large or run the other way; tested in mouse RAW 264.7 cells; note: % is set by controls: 0 for no effect and ±100 for the full control effect; nearly all actives have a fitted effect of over 55% in size
RORg inh – blocks mouse ROR gamma transcriptional activity; Drosophila S2 Gal4-RORgamma UAS-luciferase reporter, 20 h; Potency, µM (top dose mostly 53.6 µM), without a hit: top-dose activity change, negative = inhibition, hits mostly inhibitors; 5.4% of 310,000 active; note: % is set by controls: 0 for no effect and ±100 for the full control effect; nearly all actives have a fitted effect of over 60% in size
Target sequence (P51450 whole entry, looked up, the tested form may be a part): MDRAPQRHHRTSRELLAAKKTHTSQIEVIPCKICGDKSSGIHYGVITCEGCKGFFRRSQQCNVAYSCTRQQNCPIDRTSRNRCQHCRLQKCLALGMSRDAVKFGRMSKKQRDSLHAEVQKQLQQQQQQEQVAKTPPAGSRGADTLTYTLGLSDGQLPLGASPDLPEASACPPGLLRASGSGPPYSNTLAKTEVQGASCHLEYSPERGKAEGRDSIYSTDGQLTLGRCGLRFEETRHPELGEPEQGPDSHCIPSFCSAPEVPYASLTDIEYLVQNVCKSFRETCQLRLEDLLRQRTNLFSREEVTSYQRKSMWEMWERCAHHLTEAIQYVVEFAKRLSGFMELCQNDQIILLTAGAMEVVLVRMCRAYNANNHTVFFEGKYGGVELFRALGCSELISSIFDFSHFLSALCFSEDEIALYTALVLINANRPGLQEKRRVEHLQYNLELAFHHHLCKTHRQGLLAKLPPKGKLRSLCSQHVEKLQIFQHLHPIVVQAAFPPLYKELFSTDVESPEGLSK
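Stably transfected Drosophila Schneider cells are the test system, with ROR gamma fused to Gal4 and luciferase under UAS control; luminescence is read after 20 hr of 700 uM copper sulfate induction at ambient temperature.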
Numbers without * were called inactive. Sampled rows, rich in hits. Any-hit rate of the full collection: about 5.5%. Unless noted, calls come from the whole dose curve; as a rule, active = well fitted curve in the direction sought with a large enough effect; inconclusive = small, poorly fitted or top-dose-only effect, or another doubt; inactive = no such curve, though single readings can be large; an effect the other way counts as inactive or inconclusive. Potency is the fitted concentration of half-maximal effect.

O=[N+]([O-])c1cc(F)c2cccnc2c1O was read as a7 integrin act -52.5%, Mito fusion yeast -19.8%, BCR signal inh 15.8µM*, Gal4-VP16 FLuc 3.16µM*, uPA generation -1.2% and RORg inh 1.26µM*.
Screening CCNCc1cc(Cl)c(OCc2ccccc2)c(OCC)c1 returned a7 integrin act -61.6%, Mito fusion yeast 10.2%, BCR signal inh inconclusive, Gal4-VP16 FLuc -10.4%, uPA generation -2.7% and RORg inh -26.3%.
Screening CC(=O)C1=C(C)NC(SCC(=O)c2ccc(F)cc2)=C(C#N)C1CC(C)C (centres undefined) returned a7 integrin act -7.1%, Mito fusion yeast 28.3%, BCR signal inh inconclusive, Gal4-VP16 FLuc 7.08µM*, uPA generation 8.8% and RORg inh 5.62µM*.
`CCc1cc2c(Nc3ccc(O)cc3)nc(C)nc2s1` gave a7 integrin act 1.8%, Mito fusion yeast -29.2%, BCR signal inh inconclusive, Gal4-VP16 FLuc -11.3%, uPA generation inconclusive and RORg inh 12.6%.
Screening c1ccc(CSC2=NNC(c3ccccn3)S2)cc1 (centres undefined) returned a7 integrin act 0.6%, Mito fusion yeast -6.3%, BCR signal inh inconclusive, Gal4-VP16 FLuc 3.2%, uPA generation -7.3% and RORg inh -2.8%.
CCCC[C@@H]1CNC(=S)N1CCc1cccc2ccccc12 was read as a7 integrin act 23.6%, Mito fusion yeast 7.3%, BCR signal inh 2.4%, Gal4-VP16 FLuc 4.47µM*, uPA generation 3.3% and RORg inh 1.58µM*.
`Cc1ccc(N2CCN(c3cc(C)nc4c(-c5ccc(Cl)cc5)c(C)nn34)CC2C)cc1` (centres undefined) gave BCR signal inh 6.5%.
For CCOc1ccc(CNC(=O)Nc2ccccc2)cc1 the results were a7 integrin act -8.0%, Mito fusion yeast -8.0%, BCR signal inh -1.5%, Gal4-VP16 FLuc 27.4%, uPA generation 0.6% and RORg inh 6.8%.
For Clc1cc(Cl)c(OCC#CI)cc1Cl the results were Gal4-VP16 FLuc 5.62µM* and RORg inh 7.08µM*.
Cc1cc2oc(=O)cc(-c3ccccc3)c2c(C)c1-c1ccoc1 was read as Gal4-VP16 FLuc -2.8% and RORg inh -10.4%.
C/C(=N\NC(=O)CSCc1ccccc1Cl)c1cc(O)ccc1O was read as a7 integrin act -44.3%, Mito fusion yeast -3.3%, BCR signal inh inconclusive, Gal4-VP16 FLuc 11.2µM*, uPA generation 2.51µM* and RORg inh 5.01µM*.
Screening CN=c1scc(C)n1/N=C/c1ccc(O)c(O)c1O returned a7 integrin act -46.5%, Mito fusion yeast 3.2%, BCR signal inh inconclusive, Gal4-VP16 FLuc 7.08µM*, uPA generation -5.9% and RORg inh 2.24µM*.
`O=C(O)CCC(=O)Nc1ccc(C(=O)OC2CCCCC2)cc1` gave a7 integrin act 1.0%, Mito fusion yeast 0.0%, BCR signal inh -11.8%, Gal4-VP16 FLuc inconclusive, uPA generation -9.3% and RORg inh 17.8µM*.
Screening CC1(C)CC(=O)C=C(c2cccc(O)c2)C1=O returned a7 integrin act 0.6%, Mito fusion yeast 7.1%, BCR signal inh 1.7% and uPA generation -6.9%.
For O=C(O)c1ccc(NC(=S)NC(=O)c2cccc(COc3ccccc3)c2)cc1 the results were a7 integrin act 20.5%, Mito fusion yeast 13.5%, BCR signal inh inconclusive, Gal4-VP16 FLuc 3.9%, uPA generation -1.1% and RORg inh 41.4%.
CC(C)N1C(=O)S/C(=C\c2ccc(-c3ccc(Cl)c(C(=O)O)c3)o2)C1=O was read as a7 integrin act -50.2%, Mito fusion yeast 6.8%, BCR signal inh inconclusive, Gal4-VP16 FLuc 2.51µM*, uPA generation -23.7% and RORg inh inconclusive.

Screens: PubChem, National Center for Advancing Translational Sciences (NCATS)
